{"source": "paper PMC4552634", "about": "“A New Set of Chemical Starting Points with Plasmodium falciparum Transmission-Blocking Potential for Antimalarial Drug Discovery” (PLoS ONE, 2015)", "note": "The campaign covered roughly 13,000 compounds. About 3,200 (25%) showed an effect of 50% or more. The list shows a part of the results.", "data": [{"test_system": "P. falciparum stage V gametocytes", "design": "BacTiter-Glo ATP luminescence viability of purified stage V gametocytes in 384-well plates, per cent inhibition versus DMSO", "conditions": "48 h, 5 µM; inhibitor", "units": {"% Inhibition": "%"}, "values": [{"smiles": "COc1ccc(-c2cncc(-c3ccc(OC)c(OC)c3)n2)cc1OC", "note": "[TCMDC-138247]", "% Inhibition": 25.57}, {"smiles": "Cc1ccc(F)c(OCC2CCCN(c3ccc(C(=O)NC4CC4)cn3)C2)c1", "note": "(centres unmarked) [TCMDC-134035]", "% Inhibition": 18.85}, {"smiles": "CCc1cn(CCCOC)c2ccc(C(=O)N[C@@H](Cc3ccccc3)[C@H](O)CNCc3cccc(C(F)(F)F)c3)cc12", "note": "[TCMDC-135241]", "% Inhibition": 4.563}, {"smiles": "COc1cccc(-c2cccc(CNC3CCN(CC4Cn5c(=O)ccc6ccc(F)c4c65)CC3)c2)c1", "note": "(centres unmarked) [TCMDC-134412]", "% Inhibition": 5.028}, {"smiles": "COc1ccccc1CCNc1nc(C)cc(N[C@@H](Cc2ccccc2)C(=O)NCCCOC(C)C)n1", "note": "[TCMDC-134861]", "% Inhibition": 55.12}, {"smiles": "CN(C)CCOc1ccc(-c2cc(-c3ccc(Cl)c(O)c3)c(-c3ccncc3)o2)cc1", "note": "[TCMDC-141254]", "% Inhibition": -18.41}, {"smiles": "CCc1nc(N)nc(N)c1-c1ccc(C(C)(C)C)cc1", "note": "[TCMDC-137367]", "% Inhibition": 5.64}, {"smiles": "NC1CCCN(Cc2cccc(-c3ccc(-c4nc5ccc(F)cc5[nH]4)cc3)c2)C1", "note": "(stereo not drawn) [TCMDC-133855]", "% Inhibition": 20.47}, {"smiles": "CCC[C@@H]1CCN[C@H]([C@H](O)c2ccnc3ccc(OC)cc23)C1", "note": "[TCMDC-138233]", "% Inhibition": -1.678}, {"smiles": "CCCCOc1cc(OC)c2ccccc2c1CCNCCCCNCCc1c(OCCCC)cc(OC)c2ccccc12", "note": "[TCMDC-137845]", "% Inhibition": 110.3}, {"smiles": "NCCCNc1nc(Nc2cccc(C(N)=O)c2)c2c(=O)[nH]ccc2n1", "note": "[TCMDC-135053]", "% Inhibition": 0.6256}, {"smiles": "C[C@H](N[C@H]1CCCc2c1[nH]c1ccc(Br)cc21)c1ccccc1", "note": "[TCMDC-138915]", "% Inhibition": -58.95}, {"smiles": "CC1(C)N=C(NC(=O)c2ccc([N+](=O)[O-])cc2)N=C(N)N1OCc1ccc2ccccc2c1", "note": "[TCMDC-131580]", "% Inhibition": 48.26}, {"smiles": "CC(C)CNCc1ccc(-c2ccc(CN(C(=O)Nc3ccccc3)C3CCN(Cc4ccccc4)CC3)cc2)cc1", "note": "[TCMDC-140598]", "% Inhibition": 108.5}, {"smiles": "CCOC(=O)c1ccc(NC(=O)Nc2cccc(-c3ccc(-c4nc5ccccc5[nH]4)cc3)c2)cc1", "note": "[TCMDC-133266]", "% Inhibition": -19.34}, {"smiles": "O=C(Nc1ccc(N2CCNCC2)cc1)c1ccn2ncc(-c3cccc(Cl)c3)c2n1", "note": "[TCMDC-132663]", "% Inhibition": 113.1}, {"smiles": "CC(CCc1ccccc1)NCC(O)c1cccc([N+](=O)[O-])c1", "note": "(centres unmarked) [TCMDC-125728]", "% Inhibition": -0.1444}, {"smiles": "CCCCOc1ccc(-c2nc3ccccc3[nH]2)cc1", "note": "[TCMDC-123930]", "% Inhibition": 57.83}, {"smiles": "O=S(=O)(NCCN1CCCC1)c1ccc(-c2cccc(CNCc3ccc(F)cc3)c2)s1", "note": "[TCMDC-132273]", "% Inhibition": 98.81}, {"smiles": "Cc1cc(N)nc2ccc(-c3ccc(CCN)cc3)cc12", "note": "[TCMDC-137786]", "% Inhibition": 103.4}, {"smiles": "O=C(NC(=O)c1ccccc1)NC1CCN(c2ccnc3cc(Cl)ccc23)C1", "note": "(centres unmarked) [TCMDC-133403]", "% Inhibition": -14.2}, {"smiles": "CN(C)Cc1ccc2nc(-c3cccc(Cc4cc(Cl)ccc4OCc4ccc(Cl)cc4F)n3)[nH]c2c1", "note": "[TCMDC-136892]", "% Inhibition": 34.33}, {"smiles": "CCn1c(-c2nonc2N)nc2c(-c3cccc(NC(=O)Nc4ccc(C(F)(F)F)cc4)c3)ncc(OCCCN)c21", "note": "[TCMDC-136179]", "% Inhibition": 115.3}, {"smiles": "O=C(/C=C/c1ccc(Cl)c(Cl)c1)NCCCCCN1CCC(NC(=O)Nc2cc(F)ccc2F)CC1", "note": "[TCMDC-135713]", "% Inhibition": -50.93}, {"smiles": "O=C(Nc1ccc(Cl)c(Cl)c1)N1CCc2cc3nccc(N4CCN5CCC[C@H]5C4)c3cc21", "note": "[TCMDC-140055]", "% Inhibition": 49.62}, {"smiles": "COc1ccc2nccc([C@@H](O)CN3CCC(NC(=O)c4nc(Cl)c(Cl)c(N)c4Cl)CC3)c2c1", "note": "[TCMDC-140771]", "% Inhibition": 4.246}, {"smiles": "FC(F)(F)c1cccnc1N1CCC(Nc2nc3ccc(Cl)cc3[nH]2)CC1", "note": "[TCMDC-135644]", "% Inhibition": -32.98}, {"smiles": "Cc1ccccc1N1CCN(c2ccc(C(=O)NC(C)C)cn2)CC1", "note": "[TCMDC-134577]", "% Inhibition": -17.52}, {"smiles": "O=C(Nc1cccc(-c2cc(-c3c(Cl)cccc3Cl)no2)c1)c1cnc2ccccc2c1", "note": "[TCMDC-136759]", "% Inhibition": 13.25}, {"smiles": "CC(=O)NC1=NC(C)(C)N(OCc2ccc(Cl)c(Cl)c2)C(NC(C)=O)=N1", "note": "[TCMDC-131594]", "% Inhibition": -1.877}, {"smiles": "Cc1cc(C2CCN(CCCCNC(=O)c3ccc(NC(=O)c4ccc(Cl)cc4)cc3)CC2)c(C)cc1OCc1ccccn1", "note": "[TCMDC-138306]", "% Inhibition": 24.78}, {"smiles": "CCOc1ccc(-n2nc3c(Cl)nnc(-c4ccccc4)c3c2-c2ccccc2)cc1", "note": "[TCMDC-123899]", "% Inhibition": -2.574}, {"smiles": "CS(=O)(=O)CCNCc1ccc(-c2ccc3c(Nc4ccc(Oc5ccccn5)cc4)ccnc3c2)o1", "note": "[TCMDC-138444]", "% Inhibition": 5.347}, {"smiles": "N#Cc1ccc(-c2nc3c(N4CCCC4)cccc3n2CCNCc2ccccc2)cc1", "note": "[TCMDC-133433]", "% Inhibition": 30.7}, {"smiles": "COc1ccc2c(NN=Cc3ccc(F)cc3)cc(C)nc2c1", "note": "[TCMDC-142086]", "% Inhibition": 107.2}, {"smiles": "CC(=O)c1ccc2c(c1)C(NC(=O)c1cccc(Cl)c1Cl)C(CO)C(C)(C)O2", "note": "(stereo not drawn) [TCMDC-138988]", "% Inhibition": -12.37}, {"smiles": "Cc1ccc(-c2nc3cc(NC(=O)c4ccc([N+](=O)[O-])o4)ccc3o2)cc1Cl", "note": "[TCMDC-123657]", "% Inhibition": 94.01}, {"smiles": "Cc1cccc2[nH]c(-c3ccc(-c4ccc(CN5CCN(CCN6CCOCC6)CC5)cc4)cc3)nc12", "note": "[TCMDC-133931]", "% Inhibition": 6.93}, {"smiles": "CC(=O)N[C@H](C(=O)Nc1ccc(-c2ccc(-c3nc4cc(C(F)(F)F)ccc4[nH]3)s2)cc1)C(C)C", "note": "[TCMDC-136852]", "% Inhibition": -48.64}, {"smiles": "Clc1ccc(Nc2nc(-c3ccccn3)cs2)nc1", "note": "[TCMDC-123885]", "% Inhibition": 114}, {"smiles": "COc1cccc(Nc2nc(C)cc(NC3CCCC3)n2)c1", "note": "[TCMDC-133464]", "% Inhibition": 31.06}, {"smiles": "Cc1cnn(-c2cccc(C(=O)NC3CCC(CCN4CCc5ccc(C#N)cc5CC4)CC3)c2)c1", "note": "(centres unmarked) [TCMDC-139818]", "% Inhibition": -20.34}, {"smiles": "CN1CCN(c2ccnc3ccc(NC(=O)Nc4ccc(-c5ccccc5)cc4)cc23)CC1", "note": "[TCMDC-139320]", "% Inhibition": -2.633}, {"smiles": "O=C1c2ccc([N+](=O)[O-])cc2C(=O)N1c1ccc2[nH]ncc2c1", "note": "[TCMDC-131599]", "% Inhibition": -5.185}, {"smiles": "COc1cc(-c2nc3ccc(N4CCN(C)CC4)cc3[nH]2)cc(OC)c1OC", "note": "[TCMDC-124585]", "% Inhibition": -16.2}, {"smiles": "CCN(CC)CCCN(C(=O)Nc1c(Cl)cncc1Cl)c1nc(-c2ccc(F)cc2)cs1", "note": "[TCMDC-136666]", "% Inhibition": -35.52}, {"smiles": "CC(C)c1ccc(Cn2cc(-c3ccncc3)c3cc(OCc4ccccc4)ccc32)cc1", "note": "[TCMDC-137225]", "% Inhibition": 2.514}, {"smiles": "Cc1cccc2[nH]c(-c3cccc(-c4ccc(NC(=O)c5cccnc5)cc4)c3)nc12", "note": "[TCMDC-136929]", "% Inhibition": -10.6}, {"smiles": "CCn1c(-c2nonc2N)nc2c(-c3cccc(Cl)c3)ncc(OCCCNCc3cnc(C)nc3N)c21", "note": "[TCMDC-135956]", "% Inhibition": 99.17}, {"smiles": "CCCCNCc1ccc(-c2nc(CN(CCCn3ccnc3)C(=O)C3COc4ccccc4O3)cs2)cc1", "note": "(stereo not drawn) [TCMDC-141702]", "% Inhibition": 64.34}, {"smiles": "CC(C)CCNC(=O)C1Cc2c([nH]c3cc(Br)ccc23)C2(CCN(Cc3ccccc3)CC2)N1", "note": "(centres unmarked) [TCMDC-141258]", "% Inhibition": 102.3}, {"smiles": "CN1CCC[C@H]1COc1ccc(CN2CC[C@H](NC(=O)c3ccc(Cl)c(Cl)c3)C2)cc1Br", "note": "[TCMDC-140285]", "% Inhibition": 31.25}, {"smiles": "O=C(Nc1cccc(C(F)(F)F)c1)N1CCOC(CCN2CCC(c3ccccc3)CC2)(c2ccc(Cl)c(Cl)c2)C1", "note": "(centres unmarked) [TCMDC-135345]", "% Inhibition": -74.75}, {"smiles": "COc1ccc(CCNC(=O)c2ccc(-n3cc(NC(=O)c4cccnc4)cn3)cc2)cc1OC", "note": "[TCMDC-124665]", "% Inhibition": 38.46}, {"smiles": "CC(=NNC(=N)N)C(=O)Nc1ccc(Cl)c(Cl)c1", "note": "[TCMDC-137564]", "% Inhibition": -28.53}, {"smiles": "FC(F)(F)c1ccc2[nH]c(-c3ccc(-c4cccc(CNCc5ccccc5)c4)s3)nc2c1.O=C(O)C(F)(F)F", "note": "[TCMDC-132708]", "% Inhibition": -60.8}, {"smiles": "CCN(CC)CCCC(C)Nc1ccnc2[nH]c3ccccc3c12", "note": "(centres unmarked) [TCMDC-131826]", "% Inhibition": 12.54}, {"smiles": "O=C(Nc1cc(C(F)(F)F)ccc1-n1cncn1)C1(c2ccccc2)CC1", "note": "[TCMDC-125454]", "% Inhibition": 25.16}, {"smiles": "CN(C)CCN(Cc1ccccc1-c1ccc(CNCCc2ccccc2)cc1)C(=O)NC1CCCCC1", "note": "[TCMDC-140626]", "% Inhibition": 107.8}, {"smiles": "CCN(CC)CCCNc1c2ccccc2nc2ccccc12.Cl", "note": "[TCMDC-125517]", "% Inhibition": 76.48}, {"smiles": "O=C(Cc1n[nH]c(=O)c2ccccc12)Nc1cccc(C(=O)Nc2cccc(C(F)(F)F)c2)c1", "note": "[TCMDC-125260]", "% Inhibition": 48.65}, {"smiles": "CNCCCCCCc1ccc(CC(C)NCC(O)c2cccc(Cl)c2)cc1", "note": "(centres unmarked) [TCMDC-131495]", "% Inhibition": 95.63}, {"smiles": "CCCCCCNC(=O)C1Cc2c([nH]c3cc(Cl)ccc23)C2(CCN(CCC)CC2)N1", "note": "(centres unmarked) [TCMDC-141297]", "% Inhibition": -77.49}, {"smiles": "COc1cccc(C=Cc2nc(=O)c3ccccc3o2)c1OC", "note": "[TCMDC-124577]", "% Inhibition": 34.84}, {"smiles": "COc1cc2nc(NCCCOC(C)C)n3nc(-c4ccccc4)nc3c2cc1OC", "note": "[TCMDC-124450]", "% Inhibition": 5.714}, {"smiles": "O=c1cc(NCCCNCc2cc(Br)cs2)[nH]c2ccccc12", "note": "[TCMDC-139310]", "% Inhibition": -17.04}, {"smiles": "CCc1cn2c3c(cc(C(=O)N[C@@H](Cc4cc(F)cc(F)c4)[C@H](O)CNC4CCOCC4)cc13)N(C)S(=O)(=O)CC2", "note": "[TCMDC-135797]", "% Inhibition": 26.1}, {"smiles": "O=C(/C=C/c1ccc(Cl)cc1Cl)NCCCCCN1CCC(c2c[nH]c3ccccc23)CC1", "note": "[TCMDC-139696]", "% Inhibition": 89.84}]}]}
